{
  "source": "paper PMC7862700",
  "about": "“An all-to-all approach to the identification of sequence-specific readers for epigenetic DNA modifications on cytosine”",
  "test_in_all_cases": "DAPPL (digital affinity profiling via proximity ligation, sequencing); 10 mM Tris-HCl pH 7.5, 50 mM NaCl, 1 mM DTT, 4% glycerol, room temperature, 30 min; GST-TFs on glutathione beads, 16-mer random dsDNA library, 0.1% formaldehyde crosslink after washing; high values mean tight binding",
  "conditions_in_all_cases": "protein: recombinant; tags: N-terminal GST; dsDNA, one strand shown",
  "key": {"ETV2": {"molecular_target": "T1, ETV2 (Homo sapiens, UniProt O00321 1-342)", "T1 sequence": "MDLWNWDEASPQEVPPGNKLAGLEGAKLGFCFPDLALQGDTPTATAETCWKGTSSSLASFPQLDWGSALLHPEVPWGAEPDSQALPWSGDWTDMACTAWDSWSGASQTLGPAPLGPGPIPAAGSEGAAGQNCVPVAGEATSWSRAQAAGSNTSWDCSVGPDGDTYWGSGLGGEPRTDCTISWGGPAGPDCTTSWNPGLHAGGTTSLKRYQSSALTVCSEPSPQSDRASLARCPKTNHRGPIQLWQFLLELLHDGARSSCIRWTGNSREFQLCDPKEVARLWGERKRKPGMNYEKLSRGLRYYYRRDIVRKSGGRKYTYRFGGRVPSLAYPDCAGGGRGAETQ", "how_it_was_run": "(§1)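 Binding signal is each hexamer's read frequency for a factor divided by its frequency in the tag-only sample. The factors were GST-fused human transcription factors from yeast, captured on glutathione beads, DNA-barcoded and pooled with that sample. Pools were incubated with 200 nmole of a random double-stranded 16-mer DNA library in Tris/NaCl/DTT/glycerol buffer at room temperature for 30 min, then washed, crosslinked with 0.1% formaldehyde, proximity-ligated with BsaI/T4 ligase (1 h, 37 °C), PCR-amplified and sequenced on an Illumina NextSeq500.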"}, "ELF3": {"molecular_target": "T2, ELF3 (Homo sapiens, UniProt P78545 1-371)", "T2 sequence": "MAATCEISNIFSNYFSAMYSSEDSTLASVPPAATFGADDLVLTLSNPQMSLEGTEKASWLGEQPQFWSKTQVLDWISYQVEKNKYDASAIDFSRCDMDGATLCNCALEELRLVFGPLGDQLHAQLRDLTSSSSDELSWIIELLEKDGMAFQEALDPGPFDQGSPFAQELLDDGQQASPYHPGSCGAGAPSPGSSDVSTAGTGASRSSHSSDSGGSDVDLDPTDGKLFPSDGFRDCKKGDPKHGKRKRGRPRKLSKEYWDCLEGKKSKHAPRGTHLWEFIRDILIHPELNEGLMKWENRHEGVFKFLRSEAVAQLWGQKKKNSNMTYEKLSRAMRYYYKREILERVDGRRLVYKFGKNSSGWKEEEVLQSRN", "how_it_was_run": "as §1"}, "ETV1": {"molecular_target": "ETV1 (Homo sapiens, UniProt P50549 1-477)", "sequence (P50549 whole entry)": "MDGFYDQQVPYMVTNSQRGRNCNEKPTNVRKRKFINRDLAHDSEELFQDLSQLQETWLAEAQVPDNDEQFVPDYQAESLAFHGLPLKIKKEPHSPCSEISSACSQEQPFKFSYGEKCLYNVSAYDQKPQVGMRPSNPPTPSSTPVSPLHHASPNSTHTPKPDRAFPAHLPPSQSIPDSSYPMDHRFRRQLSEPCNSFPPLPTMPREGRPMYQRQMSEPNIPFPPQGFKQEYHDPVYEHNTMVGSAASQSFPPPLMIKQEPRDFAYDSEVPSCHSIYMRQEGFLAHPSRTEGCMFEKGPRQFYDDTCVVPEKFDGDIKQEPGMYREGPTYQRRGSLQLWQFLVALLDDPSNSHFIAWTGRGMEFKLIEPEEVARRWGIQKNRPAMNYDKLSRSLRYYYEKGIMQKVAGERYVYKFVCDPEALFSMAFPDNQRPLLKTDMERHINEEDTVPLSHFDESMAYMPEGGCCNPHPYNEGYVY", "how_it_was_run": "as §1"}, "ERF": {"molecular_target": "T3, ERF (Homo sapiens, UniProt P50548 1-548)", "T3 sequence": "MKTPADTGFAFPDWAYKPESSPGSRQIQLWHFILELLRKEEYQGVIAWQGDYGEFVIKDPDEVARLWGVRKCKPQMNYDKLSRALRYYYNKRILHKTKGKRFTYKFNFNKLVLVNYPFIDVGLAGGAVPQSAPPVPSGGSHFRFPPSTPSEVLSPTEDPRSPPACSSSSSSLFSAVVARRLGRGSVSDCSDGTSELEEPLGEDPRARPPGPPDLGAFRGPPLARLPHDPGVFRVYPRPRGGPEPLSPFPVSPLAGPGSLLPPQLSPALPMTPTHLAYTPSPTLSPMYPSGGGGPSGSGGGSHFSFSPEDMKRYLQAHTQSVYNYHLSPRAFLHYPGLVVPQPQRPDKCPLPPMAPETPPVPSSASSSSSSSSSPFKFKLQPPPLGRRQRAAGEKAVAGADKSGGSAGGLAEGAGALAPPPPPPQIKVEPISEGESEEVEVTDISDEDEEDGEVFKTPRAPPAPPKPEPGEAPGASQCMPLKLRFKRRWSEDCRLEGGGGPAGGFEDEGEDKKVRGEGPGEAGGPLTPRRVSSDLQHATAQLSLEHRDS", "how_it_was_run": "as §1"}, "ETV3L": {"molecular_target": "T4, ETV3L (Homo sapiens, UniProt Q6ZN32 1-361)", "T4 sequence": "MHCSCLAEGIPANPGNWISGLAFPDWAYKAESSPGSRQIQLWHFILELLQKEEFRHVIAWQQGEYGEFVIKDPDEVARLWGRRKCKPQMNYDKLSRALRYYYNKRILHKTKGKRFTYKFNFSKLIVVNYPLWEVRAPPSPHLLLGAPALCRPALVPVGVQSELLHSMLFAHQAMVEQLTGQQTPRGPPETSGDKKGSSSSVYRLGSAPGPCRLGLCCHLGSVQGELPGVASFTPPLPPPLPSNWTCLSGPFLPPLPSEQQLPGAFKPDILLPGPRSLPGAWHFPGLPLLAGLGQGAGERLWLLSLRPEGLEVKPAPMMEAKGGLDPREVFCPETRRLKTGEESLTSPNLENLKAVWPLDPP", "how_it_was_run": "as §1"}, "ETS2": {"molecular_target": "T5, ETS2 (Homo sapiens, UniProt P15036 1-469)", "T5 sequence": "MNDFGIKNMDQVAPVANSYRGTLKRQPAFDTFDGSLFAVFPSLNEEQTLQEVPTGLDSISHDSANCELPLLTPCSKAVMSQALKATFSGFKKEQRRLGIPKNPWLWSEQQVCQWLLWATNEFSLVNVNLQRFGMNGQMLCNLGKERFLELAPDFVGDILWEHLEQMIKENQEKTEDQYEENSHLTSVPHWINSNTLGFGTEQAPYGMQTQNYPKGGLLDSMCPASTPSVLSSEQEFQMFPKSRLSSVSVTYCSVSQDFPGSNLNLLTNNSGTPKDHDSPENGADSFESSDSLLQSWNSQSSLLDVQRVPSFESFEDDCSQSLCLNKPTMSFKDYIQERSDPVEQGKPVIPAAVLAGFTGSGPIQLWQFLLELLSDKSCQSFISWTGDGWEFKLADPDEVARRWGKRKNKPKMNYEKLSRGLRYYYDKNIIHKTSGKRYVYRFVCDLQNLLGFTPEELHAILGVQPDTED", "how_it_was_run": "as §1"}, "SPDEF": {"molecular_target": "T6, SPDEF (Homo sapiens, UniProt O95238 1-335)", "T6 sequence": "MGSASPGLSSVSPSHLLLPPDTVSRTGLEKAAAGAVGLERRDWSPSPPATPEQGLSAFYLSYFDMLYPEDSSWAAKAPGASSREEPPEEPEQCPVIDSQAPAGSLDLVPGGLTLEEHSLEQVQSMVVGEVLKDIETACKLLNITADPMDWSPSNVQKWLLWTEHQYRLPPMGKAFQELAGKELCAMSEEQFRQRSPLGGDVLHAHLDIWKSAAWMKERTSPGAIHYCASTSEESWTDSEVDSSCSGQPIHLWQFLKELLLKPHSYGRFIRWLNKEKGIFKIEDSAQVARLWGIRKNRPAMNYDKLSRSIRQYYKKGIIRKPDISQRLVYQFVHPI", "how_it_was_run": "as §1"}, "ETV7": {"molecular_target": "T7, ETV7 (Homo sapiens, UniProt Q9Y603 1-341)", "T7 sequence": "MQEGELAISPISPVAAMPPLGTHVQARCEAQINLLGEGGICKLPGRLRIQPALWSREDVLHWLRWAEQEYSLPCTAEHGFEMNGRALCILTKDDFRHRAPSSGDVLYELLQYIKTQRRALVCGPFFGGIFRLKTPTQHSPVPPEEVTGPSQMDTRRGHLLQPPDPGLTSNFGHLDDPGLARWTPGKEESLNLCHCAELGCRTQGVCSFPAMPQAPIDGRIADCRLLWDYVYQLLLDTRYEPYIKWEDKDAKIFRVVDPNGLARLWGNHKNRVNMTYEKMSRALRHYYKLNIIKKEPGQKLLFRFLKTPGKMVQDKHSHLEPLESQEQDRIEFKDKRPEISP", "how_it_was_run": "as §1"}, "ETV3": {"molecular_target": "T8, ETV3 (Homo sapiens, UniProt P41162-2 1-143)", "T8 sequence": "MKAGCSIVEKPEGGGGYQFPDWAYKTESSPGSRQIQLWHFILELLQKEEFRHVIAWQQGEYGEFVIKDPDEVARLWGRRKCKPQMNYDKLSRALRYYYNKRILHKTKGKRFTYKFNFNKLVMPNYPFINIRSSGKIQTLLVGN", "how_it_was_run": "as §1"}, "ETV6": {"molecular_target": "ETV6 (Homo sapiens, UniProt P41212 1-452)", "sequence (P41212 whole entry)": "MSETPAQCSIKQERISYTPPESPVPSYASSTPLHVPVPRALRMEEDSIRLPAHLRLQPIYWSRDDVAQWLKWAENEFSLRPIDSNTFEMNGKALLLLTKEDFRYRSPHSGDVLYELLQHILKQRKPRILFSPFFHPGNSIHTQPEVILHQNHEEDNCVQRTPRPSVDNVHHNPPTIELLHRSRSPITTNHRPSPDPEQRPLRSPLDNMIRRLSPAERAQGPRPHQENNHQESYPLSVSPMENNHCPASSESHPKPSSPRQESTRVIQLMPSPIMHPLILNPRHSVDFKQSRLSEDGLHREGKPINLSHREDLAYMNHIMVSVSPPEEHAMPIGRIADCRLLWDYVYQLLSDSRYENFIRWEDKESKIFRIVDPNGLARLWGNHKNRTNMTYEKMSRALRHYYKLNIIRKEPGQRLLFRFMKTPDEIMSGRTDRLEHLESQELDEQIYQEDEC", "how_it_was_run": "as §1"}},
  "data": [
    {"sequence": "TCAAGT", "values": [
      {"measurement": "binding signal", "setting": "ETV2", "value": "1.06 fold enrichment (6-mer frequency, TF over GST control)"},
      {"measurement": "binding signal", "setting": "ELF3", "value": "1.13 fold enrichment (6-mer frequency, TF over GST control)"},
      {"measurement": "binding signal", "setting": "ETV1", "value": "1.15 fold enrichment (6-mer frequency, TF over GST control)"},
      {"measurement": "binding signal", "setting": "ERF", "value": "1.06 fold enrichment (6-mer frequency, TF over GST control)"},
      {"measurement": "binding signal", "setting": "ETV3L", "value": "1.12 fold enrichment (6-mer frequency, TF over GST control)"},
      {"measurement": "binding signal", "setting": "ETS2", "value": "1.09 fold enrichment (6-mer frequency, TF over GST control)"},
      {"measurement": "binding signal", "setting": "SPDEF", "value": "1.17 fold enrichment (6-mer frequency, TF over GST control)"},
      {"measurement": "binding signal", "setting": "ETV7", "value": "1.03 fold enrichment (6-mer frequency, TF over GST control)"},
      {"measurement": "binding signal", "setting": "ETV3", "value": "1.1 fold enrichment (6-mer frequency, TF over GST control)"},
      {"measurement": "binding signal", "setting": "ETV6", "value": "1.07 fold enrichment (6-mer frequency, TF over GST control)"}
    ]}
  ]
}
